# According to the supplement of paper PMC12669032:
# Values without a mark were called inactive.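 Rule for the calls: active = AUC reduced over 20% with Padj below 0.05 in at least 2 of 3 replicates; inactive = otherwise.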
# How the values were obtained:
# Assay in all cases: growth AUC relative to DMSO control (median of replicates) (fraction); higher = more growth (less inhibition), active = hit call of the paper
# Conditions in all cases: 20 µM; 24 h
# Coprococcus comes = tested on: Coprococcus comes
# Procedure, shortened: (§1)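 Hourly OD600 readings over 24 h tracked anaerobic gut bacterial monocultures grown at 37 °C in mGAM from OD600 0.05 with 20 µM compound (1% DMSO). After the minimum OD was set to 0, area under the growth curve was normalised to the plate median of solvent-only wells, or to row and column medians on the industrial chemical plate. Values are medians of three biological replicates grown on separate days.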
# Escherichia coli ED1a = tested on: Escherichia coli ED1a
# Procedure, shortened: as §1
# Escherichia coli IAI1 = tested on: Escherichia coli IAI1
# Procedure, shortened: as §1
# Eubacterium rectale = tested on: Eubacterium rectale
# Procedure, shortened: as §1
# [1] = tested on: Fusobacterium nucleatum subsp. animalis
# Procedure, shortened: as §1
# Lactobacillus gasseri = tested on: Lactobacillus gasseri
# Procedure, shortened: as §1
# Lactobacillus paracasei = tested on: Lactobacillus paracasei
# Procedure, shortened: as §1
# Odoribacter splanchnicus = tested on: Odoribacter splanchnicus
# Procedure, shortened: as §1
# [2] = tested on: Parabacteroides distasonis
# Procedure, shortened: as §1
# Parabacteroides merdae = tested on: Parabacteroides merdae
# Procedure, shortened: as §1
# Roseburia intestinalis = tested on: Roseburia intestinalis
# Procedure, shortened: as §1
# Streptococcus salivarius = tested on: Streptococcus salivarius
# Procedure, shortened: as §1
Structure (SMILES),growth AUC (Coprococcus comes),growth AUC (Escherichia coli ED1a),growth AUC (Escherichia coli IAI1),growth AUC (Eubacterium rectale),growth AUC [1],growth AUC (Lactobacillus gasseri),growth AUC (Lactobacillus paracasei),growth AUC (Odoribacter splanchnicus),growth AUC [2],growth AUC (Parabacteroides merdae),growth AUC (Roseburia intestinalis),growth AUC (Streptococcus salivarius)
C=CCC1=C(C)C(OC(=O)C2C(C=C(C)C)C2(C)C)CC1=O (stereo unspecified),0.986,1.01,1,0.927,0.946,0.868,0.949,0.996,0.846,0.96,0.968,0.986
CC(C)OC(=O)Nc1cccc(Cl)c1,1.02,1.01,0.965,1.07,1.06,0.85,0.985,1.13,0.965,1.06,0.906,0.981
CNC(=O)Oc1ccc(N(C)C)c(C)c1,0.992,1,1.01,1.06,1.08,0.909,1,0.861,0.977,0.986,0.949,0.992
O=C(O)C(F)(F)C(F)(F)C(F)(F)C(F)(F)C(F)(F)C(F)(F)F,1,0.998,1,1.01,0.955,1.03,1.01,1,1.08,1.03,1.03,1.02
CP(=O)(O)CCC(N)C(=O)[O-].[NH4+] (stereo unspecified),1.06,1.02,1.02,1.08,1.17,0.944,1.08,1.02,1.1,1.03,1.06,1.01
COc1cc(C)c(C(=O)c2c(OC)ccc(Br)c2C)c(OC)c1OC,1.04,1.01,0.971,1.02,1.01,0.709,1.03,1.05,0.528 (active),1.01,0.989,1.01
CCOP(=O)(OCC)OCC,1.01,1.01,1.07,1.01,1.07,0.931,0.964,1.05,1.03,1.05,1.07,0.994
CCOP(=S)(OCC)SCCS(=O)CC (stereo unspecified),0.971,0.985,0.98,1.11,1.02,0.941,0.948,1.06,1.01,1,0.965,0.973
O=C(O)COc1ccc(Cl)cc1Cl,1.02,1.01,0.991,0.943,0.947,1.08,1.05,0.958,0.988,0.982,1.03,0.989
CCOC(=O)CCN(Cc1ccccc1)SN(C)C(=O)O/N=C(/C)SC,0.985,0.995,0.988,1.08,0.837,0.909,1.02,1.08,1.02,0.99,0.987,0.976
CCOP(=O)(OCC)Oc1ccc(S(C)(=O)=O)cc1,1.01,0.98,0.977,1.13,0.996,1,0.976,1,1.11,1.03,0.974,1.02
CCOP(=S)(OCC)SCCS(=O)(=O)CC,1.02,1.05,0.994,1.02,1,0.903,1.01,1.06,1.04,0.991,0.971,0.994
ClC1C(Cl)C(Cl)C(Cl)C(Cl)C1Cl (mixture of isomers),1.03,1.01,0.981,0.936,0.966,1.08,1,0.935,1.04,0.949,1.02,0.974
